The record followed here is PubChem BioAssay (Tox21).

Values joined by “and” are separate entries in the source; they are usually repeats but may differ in a detail not shown here. Equal values may be shown once. A number with no mark means an inactive call. Where a call stands in place of a potency, no number is given. Active and inactive are the calls of the source. The call rests on the fitted dose curve.
Potency means the concentration at half of the fitted maximal effect.

Sequence of Gonadotropin-releasing hormone receptor (Homo sapiens) (P30968 whole entry, looked up): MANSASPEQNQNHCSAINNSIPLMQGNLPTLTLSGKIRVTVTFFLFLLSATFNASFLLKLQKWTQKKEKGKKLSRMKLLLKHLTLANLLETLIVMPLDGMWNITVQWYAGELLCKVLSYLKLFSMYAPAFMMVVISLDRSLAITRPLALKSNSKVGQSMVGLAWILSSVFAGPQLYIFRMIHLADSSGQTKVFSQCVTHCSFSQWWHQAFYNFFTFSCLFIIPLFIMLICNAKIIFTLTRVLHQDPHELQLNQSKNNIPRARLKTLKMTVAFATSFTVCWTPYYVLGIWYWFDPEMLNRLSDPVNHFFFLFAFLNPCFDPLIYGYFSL

The assay addresses Gonadotropin-releasing hormone receptor (Homo sapiens) (UniProt P30968). Put plainly: Human gonadotropin-releasing hormone receptor (GnRHR) small molecule agonists, calcium flux assay in GnRHR-HEK293 cells (AID 1920063). Further: nearly all actives have a fitted effect of over 35% in size. The conditions noted are these: calcium flux fluorescence, agonist mode; series mostly up to 57.6 µM; activity change: at the top concentration. The text has this:
National Center for Advancing Translational Sciences [NCATS]
Division of Preclinical Innovation [DPI]
U.S. Environmental Protection Agency [EPA]
National Institutes of Environmental Health Sciences [NIEHS]
National Toxicology Program [NTP]
U.S. Food and Drug Administration [FDA]
Gonadotropin-releasing hormone receptor (GnRHR) is a G-protein-coupled receptor (GPCR) and acts (through phospholipase C) to increase intracellular inositol trisphosphate and then release intracellular calcium stores. Cell-based GnRHR-Hek293 calcium influx assay is using HEK293 cells that have been genetically engineered to express the human GnRHR, which activity can be measured by calcium signaling. A compound/drug can activate (agonist) GnRHR that can be monitored by levels of intracellular calcium.
GnRHR-HEK293 cells developed by Codex Corp contain human GnRHR reporter gene, which was stably integrated into HEK 293 cells. The compound activation can be detected by fluorescence intensity via calcium flux assay. This cell line has been used to screen the Tox21 10K compound library to identify GnRHR agonists.
GnRHR-Hek293 cells were dispensed at 1500cells/4uL/well in 1536-well black wall/clear bottom plates using a multidrop dispenser. After the assay plates were incubated at a 37 C/5% CO2 incubator for 18 hours, 4 uL of Calcium Dye Solution was added to each well. The plates were incubated at 37 C for 1 hour. For agonist mode, 23 nL of compounds dissolved in DMSO, positive controls or DMSO only was transferred to the assay plate by a pin tool station. The fluorescence intensity in the plates was measured using FDSS 7000EX kinetic plate reader with a filter set of Ex/Em=480/540 for 3 min at 1 sec intervals. Each test compound was measured at 15 concentrations and in triplicates.
Regarding `N#CCCCCC#N`, the Potency entry is “inactive”.
For the compound `CCC(C)c1ccc(O)cc1` (stereo not given), the Potency entry is “inactive”.
Consider `COC(=O)C(Cl)C(=O)OC`, for which the “activity change” value is -1.29% [at 26.4 µM, stronger effect = higher value].
Regarding `COc1ccc(C=O)cc1OC`, the Potency entry is “inactive”.
`O=Cc1ccco1`: the Potency entry is “inactive”.
On the same count and under the same terms, the result for `CN(C)C(=S)SSC(=S)N(C)C` reads “inactive”.
Still for that read-out and setting: in the case of `CCOP(=S)(OCC)Oc1cnc2ccccc2n1` it was “inactive”.
In the case of `Clc1ccc(C(Cl)(Cl)Cl)cn1`, the “activity change” value was -1.64%.
As to `Cc1ccc(N)c(C)c1`, the Potency entry was “inactive”.
As to `Nc1ccc(Oc2ccc(N)cc2)cc1`, the Potency result is “inactive”.
For `CC(O)CN1CCN(CC(=O)[O-])CCN(CC(=O)[O-])CCN(CC(=O)[O-])CC1.[Gd+3]` (stereo not given), the “activity change” value is -0.508% [at 26.4 µM, stronger effect = higher value].
As for `CCCCCCCCCCCCCCCC[n+]1ccccc1`, the Potency is 25.7 µM (active) and 38.9 µM (active) and 17.1 µM (active).
Still for that read-out and setting: in the case of `CCCCCCCCCCCOC(=O)c1ccccc1C(=O)OCCCCCCCCCCC` it was “inactive”; in that of `Nc1ccc(Br)cc1`, “inactive”; in that of `Cc1cccc(C)c1N`, “inactive”.
Regarding `Nc1ccncc1`, the Potency result is “inactive”.
Still for that read-out and setting: the result for `CCCCCCCCn1sccc1=O` reads “inactive”.
For `CCCC1CCCCN1` (stereo not given), the “activity change” value is -0.559% [at 26.4 µM, stronger effect = higher value].
The same measure, in the same setting: the result for `O=C(Cl)CCl` reads -2.35%.
For the compound `OCC(O)CCl` (stereo not given), the Potency result was “inactive”.
Turning to `Cl/C=C/CCl`, the “activity change” value was -1.69%.
For `CCOP(=O)(OCC)Oc1ccc([N+](=O)[O-])cc1`, the Potency result is “inactive”.
As for `CC(C)(C)C(=O)C(Cl)Cl`, the “activity change” value was 2.17%.
Take `ClCC(Cl)(Cl)Cl`: the “activity change” value was 1.07%.
For the compound `CCCCOC(=O)c1ccccc1C(=O)OCc1ccccc1`, the Potency entry was “inactive”.
Turning to `CC1(C)CC(=O)CC(C)(C)N1[O]`, the “activity change” value is 2.02%.
As to `C[C@]12CC[C@H]3[C@@H](CC[C@@]45O[C@@H]4C(O)=C(C#N)C[C@]35C)[C@@H]1CC[C@@H]2O`, the Potency entry was “inactive”.
For the compound `Cc1cc(O)ccc1Cl`, the Potency result was “inactive”.
Regarding `COc1ccc(C(O)(c2cncnc2)C2CC2)cc1` (stereo not given), the “activity change” value is -0.247%.
With `CC(O)CCO` (stereo not given), the Potency result was “inactive”.
Still for that read-out and setting: the result for `COP(=S)(OC)Oc1ccc(SC)c(C)c1` reads “inactive”.
Turning to `CCCCC(CC)C(=O)Cl` (stereo not given), the Potency entry was “inactive”.
As to `COc1cc2c(cc1OC)[C@@]13CCN4CC5=CCO[C@H]6CC(=O)N2[C@H]1[C@H]6[C@H]5C[C@H]43`, the “activity change” value was 0.294%.
For `Nc1ccc(-c2ccc(N)c(N)c2)cc1N`, the Potency entry was “inactive”.
Regarding `CCC(C)n1c(=O)[nH]c(C)c(Br)c1=O` (stereo not given), the “activity change” value was -0.525%.
On to `CCN(N=O)C(N)=O`, for which the Potency entry is “inactive”.
On the same count and under the same terms, in the case of `ClC(Cl)=C(Cl)C(Cl)=C(Cl)Cl` it was “inactive”.
`CC1COC2(c3ccccc3Cl)c3cc(Cl)ccc3NC(=O)CN12` (stereo not given): the “activity change” value is 5.88% [at 26.4 µM, stronger effect = higher value].
The same measure, in the same setting: in the case of `CC(C)CC(C)(c1ccc(O)cc1)c1ccc(O)cc1` it was 11.7%.
As for `NC(=O)CN1CCCC1=O`, the Potency entry is “inactive”.
